Data as given in PubChem BioAssay.
Activity calls are given as the source filed them.

Experiments:
[1] = small molecules captured by biotinylated probe aFSTL3 – biochemical, small-molecule microarray, fluorescence 635/667, stem cell growth factor project, primary screen (AID 1064); details: higher = more signal;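 note: measures binding of the biotinylated anti-FSTL3 antibody to printed compounds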
[2] = binders from COS7 lysate, DM2A8 probe, primary screen, torsin A project, cell lysate, small-molecule microarray, fluorescence 635/667 (AID 1065); details: higher = more signal, COS7 lysate expressing mutant human TOR1A
[3] = small molecules captured by biotinylated probe aFGF2 – biochemical, small-molecule microarray, fluorescence 635/667, stem cell growth factor project, primary screen (AID 1067); details: higher = more signal;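 note: measures binding of biotinylated aFGF2 protein to printed compounds on slides; z-score merges feature fluorescence and signal-to-noise across triplicate slides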
[4] = small molecules captured by biotinylated probe aFGF10 – biochemical, small-molecule microarray, fluorescence 635/667, stem cell growth factor project, primary screen (AID 1071); details: higher = more signal;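 note: score merges 667 nm spot intensity and signal to noise from triplicate slides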
[5] = biological target: Neurogenic locus notch homolog protein 2 (Homo sapiens) (UniProt Q04721); assay: small molecules binding Notch2 protein – biochemical, small-molecule microarray, 635 nm fluorescence, stem cell growth factors, primary screen (AID 1073); details: higher = more signal
[6] = biological target: Pro-neuregulin-1, membrane-bound isoform (Homo sapiens) (UniProt Q02297); assay: small molecules binding neuregulin-1 protein – biochemical, small-molecule microarray, fluorescence 635/667, psychiatric disease protein project, primary screen (AID 1075); details: NRG1 binding, 635 nm fluorescence, higher = more signal;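 note: score combines 667 nm spot fluorescence with signal to noise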
Sequence of Pro-neuregulin-1, membrane-bound isoform (Homo sapiens) (Q02297 whole entry, looked up, the tested form may be a part, canonical isoform): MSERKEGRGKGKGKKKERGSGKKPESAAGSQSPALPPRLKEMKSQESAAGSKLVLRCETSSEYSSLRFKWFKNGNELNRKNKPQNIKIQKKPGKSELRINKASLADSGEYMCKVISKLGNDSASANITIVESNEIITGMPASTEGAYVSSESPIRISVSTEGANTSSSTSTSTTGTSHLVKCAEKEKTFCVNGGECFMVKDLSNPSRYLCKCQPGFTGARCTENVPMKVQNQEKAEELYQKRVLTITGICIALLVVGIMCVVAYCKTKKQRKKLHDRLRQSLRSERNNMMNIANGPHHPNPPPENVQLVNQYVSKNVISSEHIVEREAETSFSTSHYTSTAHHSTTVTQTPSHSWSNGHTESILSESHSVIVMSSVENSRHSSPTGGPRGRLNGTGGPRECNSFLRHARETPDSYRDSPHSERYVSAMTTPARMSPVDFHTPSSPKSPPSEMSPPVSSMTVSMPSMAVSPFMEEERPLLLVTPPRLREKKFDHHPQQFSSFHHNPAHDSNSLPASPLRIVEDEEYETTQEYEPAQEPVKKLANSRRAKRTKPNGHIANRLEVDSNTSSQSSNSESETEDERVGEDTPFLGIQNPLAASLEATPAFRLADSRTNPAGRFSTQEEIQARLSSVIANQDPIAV

[7] = system: Neuregulin-1 EGF-like domain; assay: small molecules binding NRG1 EGF domain – biochemical, small-molecule microarray, 635 nm fluorescence, primary screen (AID 1081); details: higher = more signal;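 note: binding of the protein to compounds printed on small-molecule microarray slides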
[8] = FRG1 expression reporter modulators in myotubes – cell-based, C2C12 myotubes, firefly/Renilla luciferase, luminescence, FRG1 inhibition for FSHD, primary screen (AID 1084); details: FRG1 promoter luciferase, higher = more signal, called active from +8 up or from −8 down
[9] = small molecules captured by biotinylated probe aFST – biochemical, small-molecule microarray, fluorescence 635/667, stem cell growth factor project, primary screen (AID 1086); details: higher = more signal;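 note: score merges 667 nm fluorescence with signal-to-noise of each printed compound spot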
[10] = binders of probe aHhip on microarray, primary screen, stem cell growth factor project, biochemical, small-molecule microarray, fluorescence 635/667 (AID 1087); details: higher = more signal;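 note: score merges spot fluorescence at 667nm with spot signal to noise ratio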
[11] = system: PRMT1 (protein arginine N-methyltransferase 1); assay: small molecules binding arginine methyltransferase PRMT1 – biochemical, small-molecule microarray, 635 nm fluorescence, primary screen (AID 1088); details: higher = more signal;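 note: binding of Prmt1 protein to compounds spotted on small-molecule microarray slides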
[12] = growth effects on S. cerevisiae YJM789 – YJM789 clinical isolate, OD600, 24 h, basal, primary screen (AID 1089); details: higher = more signal, called active from +8 up or from −8 down;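 note: growth of clinical yeast isolate S. cerevisiae YJM 789 seeded 1000 cells per well; test concentration not given here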
[13] = S. pombe growth modifiers, basal conditions – strain 972, OD600, 24 h, no modulator, primary screen (AID 1090);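 note: basal condition with compound alone and no growth modifier present; test concentration not given here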; details: S. pombe 972 growth, higher = more signal, called active from +8 up or from −8 down
[14] = budding yeast growth modifiers under rapamycin – strain BY4716, OD600, 96 h, primary screen (AID 1091); note: test concentration not given here; details: S. cerevisiae BY4716 + rapamycin, higher = more signal, called active from +8 up or from −8 down
[15] = biological target: Torsin-1A-interacting protein 2 (Homo sapiens) (UniProt Q8NFQ8); assay: small molecules binding lysate-expressed LULL1 – cell lysate, human LULL1 lysate, 635/667 nm fluorescence, primary screen (AID 1092); details: small-molecule microarray, hLULL1 lysate binding, 635 nm fluorescence; higher = more signal;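 note: probe is lysate of COS7 cells overexpressing human LULL1; score merges per-feature 667 nm fluorescence with signal-to-noise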
Sequence of Torsin-1A-interacting protein 2 (Homo sapiens) (Q8NFQ8 whole entry, looked up): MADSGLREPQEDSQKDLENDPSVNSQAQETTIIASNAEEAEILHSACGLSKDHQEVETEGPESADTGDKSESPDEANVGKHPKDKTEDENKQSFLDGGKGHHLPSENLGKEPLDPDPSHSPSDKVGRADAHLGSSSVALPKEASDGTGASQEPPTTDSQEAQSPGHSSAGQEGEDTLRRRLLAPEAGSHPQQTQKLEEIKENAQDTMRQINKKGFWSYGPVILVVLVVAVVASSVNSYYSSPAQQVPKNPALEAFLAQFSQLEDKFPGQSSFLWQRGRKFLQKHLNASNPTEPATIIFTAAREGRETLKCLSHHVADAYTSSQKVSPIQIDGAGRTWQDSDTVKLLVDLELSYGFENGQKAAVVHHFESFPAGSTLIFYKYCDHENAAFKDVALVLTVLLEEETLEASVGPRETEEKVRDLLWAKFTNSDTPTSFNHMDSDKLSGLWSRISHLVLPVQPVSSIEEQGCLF

[16] = optical density change of DRC41 E. coli – strain DRC41, OD650, 24 h, E. coli filamentation project, primary screen (AID 1093);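 note: MC1000 strain lacking acrAB efflux and sulA so SOS filamentation is blocked; test concentration not given here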; details: E. coli DRC41 growth, higher = more signal, called active from +8 up or from −8 down
[17] = probe aLefty2 binding to arrayed compounds – biochemical, biotinylated probe, 635/667 nm fluorescence, primary screen (AID 1094); details: small-molecule microarray, higher = more signal;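 note: score merges spot fluorescence near 667 nm with spot signal-to-noise ratio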
[18] = system: Noggin (protein binding on small-molecule microarray); assay: small molecules binding Noggin protein – biochemical, 635/667 nm fluorescence, primary screen (AID 1095); details: 635 nm fluorescence, higher = more signal;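 note: score merges 667 nm feature fluorescence with signal to noise over triplicate slides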
[19] = biological target: Neurogenic locus notch homolog protein 3 (Homo sapiens) (UniProt Q9UM47); assay: small molecules binding NOTCH3 protein – biochemical, 635/667 nm fluorescence, primary screen (AID 1096); details: small-molecule microarray, 635 nm fluorescence, higher = more signal
Sequence of Neurogenic locus notch homolog protein 3 (Homo sapiens) (Q9UM47 whole entry, looked up): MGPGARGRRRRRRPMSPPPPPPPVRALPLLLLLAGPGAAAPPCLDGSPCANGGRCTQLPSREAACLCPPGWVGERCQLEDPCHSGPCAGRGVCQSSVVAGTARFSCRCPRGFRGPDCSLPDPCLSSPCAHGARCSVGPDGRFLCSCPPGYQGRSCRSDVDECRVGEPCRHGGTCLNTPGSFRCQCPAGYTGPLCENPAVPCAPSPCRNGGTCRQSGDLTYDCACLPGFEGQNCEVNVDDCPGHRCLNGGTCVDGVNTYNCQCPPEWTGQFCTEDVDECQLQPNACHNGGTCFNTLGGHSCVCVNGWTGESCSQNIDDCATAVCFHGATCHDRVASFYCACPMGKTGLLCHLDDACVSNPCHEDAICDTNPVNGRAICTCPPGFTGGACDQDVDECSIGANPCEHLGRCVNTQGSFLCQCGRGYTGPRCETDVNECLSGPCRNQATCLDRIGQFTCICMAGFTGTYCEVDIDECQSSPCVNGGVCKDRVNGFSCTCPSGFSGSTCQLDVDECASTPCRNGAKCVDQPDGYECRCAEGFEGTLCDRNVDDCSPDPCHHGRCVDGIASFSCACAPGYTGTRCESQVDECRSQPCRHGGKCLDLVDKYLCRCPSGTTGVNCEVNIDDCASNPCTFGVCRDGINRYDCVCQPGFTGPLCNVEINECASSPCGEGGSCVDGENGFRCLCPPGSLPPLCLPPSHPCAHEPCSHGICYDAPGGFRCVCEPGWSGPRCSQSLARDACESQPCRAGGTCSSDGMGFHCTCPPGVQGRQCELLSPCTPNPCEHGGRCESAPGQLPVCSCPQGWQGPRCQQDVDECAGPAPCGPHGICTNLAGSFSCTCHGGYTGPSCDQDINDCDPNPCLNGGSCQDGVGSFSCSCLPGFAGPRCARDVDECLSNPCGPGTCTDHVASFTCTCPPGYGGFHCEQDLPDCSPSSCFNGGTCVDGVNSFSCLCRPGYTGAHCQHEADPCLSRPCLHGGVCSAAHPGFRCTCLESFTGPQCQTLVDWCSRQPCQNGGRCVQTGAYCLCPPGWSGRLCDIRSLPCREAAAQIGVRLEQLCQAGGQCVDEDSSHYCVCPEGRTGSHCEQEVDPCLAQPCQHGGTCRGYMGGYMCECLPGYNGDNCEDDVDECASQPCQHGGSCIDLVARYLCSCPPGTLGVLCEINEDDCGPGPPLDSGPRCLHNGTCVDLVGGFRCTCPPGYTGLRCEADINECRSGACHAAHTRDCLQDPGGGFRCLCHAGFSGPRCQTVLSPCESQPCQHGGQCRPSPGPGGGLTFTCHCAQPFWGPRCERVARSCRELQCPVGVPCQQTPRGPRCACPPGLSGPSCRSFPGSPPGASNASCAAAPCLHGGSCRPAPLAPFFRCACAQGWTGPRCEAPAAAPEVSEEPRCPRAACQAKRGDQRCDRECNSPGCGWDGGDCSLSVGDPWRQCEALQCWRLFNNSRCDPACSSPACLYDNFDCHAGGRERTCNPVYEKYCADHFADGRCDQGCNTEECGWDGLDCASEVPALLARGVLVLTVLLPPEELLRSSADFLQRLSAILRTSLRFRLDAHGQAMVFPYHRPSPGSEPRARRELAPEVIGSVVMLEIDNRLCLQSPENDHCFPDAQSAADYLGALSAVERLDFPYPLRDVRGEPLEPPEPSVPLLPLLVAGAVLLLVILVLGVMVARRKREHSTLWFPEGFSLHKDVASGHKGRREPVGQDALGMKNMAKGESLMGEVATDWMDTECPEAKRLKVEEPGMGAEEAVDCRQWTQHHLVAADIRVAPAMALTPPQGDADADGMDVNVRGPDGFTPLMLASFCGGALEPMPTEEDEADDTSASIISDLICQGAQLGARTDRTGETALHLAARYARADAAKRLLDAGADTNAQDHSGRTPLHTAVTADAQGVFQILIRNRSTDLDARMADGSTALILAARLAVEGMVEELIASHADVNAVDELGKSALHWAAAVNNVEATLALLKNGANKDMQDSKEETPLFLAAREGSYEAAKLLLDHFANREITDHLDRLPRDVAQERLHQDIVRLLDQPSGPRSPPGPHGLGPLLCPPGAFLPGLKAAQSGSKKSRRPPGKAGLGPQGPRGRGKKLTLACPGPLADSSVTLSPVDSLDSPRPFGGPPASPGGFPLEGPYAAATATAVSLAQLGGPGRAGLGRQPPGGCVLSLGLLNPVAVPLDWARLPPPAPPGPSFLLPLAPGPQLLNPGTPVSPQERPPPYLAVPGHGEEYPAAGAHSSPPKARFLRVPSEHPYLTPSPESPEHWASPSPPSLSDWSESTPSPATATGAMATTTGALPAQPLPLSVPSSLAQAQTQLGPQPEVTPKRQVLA

[20] = probe aEGFR binding to arrayed compounds – biochemical, biotinylated probe, 635/667 nm fluorescence, primary screen (AID 1097); details: small-molecule microarray, higher = more signal;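 note: probe is a biotinylated anti-EGFR antibody binding compounds printed on slides; score combines fluorescence near 667 nm and signal to noise of each spot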

| SMILES | composite z-score [1] | composite z-score [2] | composite z-score [3] | composite z-score [4] | composite z-score [5] | composite z-score [6] | composite z-score [7] | z-score [8] | composite z-score [9] | composite z-score [10] | composite z-score [11] | z-score [12] | z-score [13] | z-score [14] | composite z-score [15] | z-score [16] | composite z-score [17] | composite z-score [18] | composite z-score [19] | composite z-score [20] |
| --- | --- | --- | --- | --- | --- | --- | --- | --- | --- | --- | --- | --- | --- | --- | --- | --- | --- | --- | --- | --- |
| COc1cc2c(cc1O)C(C1CC1)N(Cc1ccc([N+](=O)[O-])o1)CC2 (stereo not given) | -0.0848 | -0.242 | -0.0226 | 0.682 | 1.52 | 1.49 | 1.03 | -1.1 (inactive) | 0.609 | -0.0003 | 0.287 | -0.123 (inactive) | -3.53 (inactive) | -2.16 (inactive) | 1.85 | -1.16 (inactive) | -0.0046 | -0.2 | 0.903 | -0.0734 |
| COc1cc2c(cc1O)C(c1ccc(CN3CCCC3)cc1)N(Cc1ccc([N+](=O)[O-])o1)CC2 (stereo not given) | -0.649 | -0.533 | -0.158 | 0.0497 | 0.345 | 2.15 | 0.936 | 1.06 (inactive) | -0.21 | -0.354 | -0.246 | -0.686 (inactive) | -2.48 (inactive) | -0.604 (inactive) | 1.65 | 0.098 (inactive) | -0.299 | -0.408 | 0.577 | -0.227 |
| CC1CC/C=C\[C@H]2OC34C=CCN(CCN5CCOCC5)C(=O)[C@H]3N(CCCCCCO)C(=O)[C@@H]4C2C(=O)O1 (stereo not given in full) | -0.0847 | -0.686 | -0.129 | -0.445 | -0.894 | -0.539 | 1.44 | 0.647 (inactive) | -0.493 | -0.171 | -0.592 | 0.0356 (inactive) | -0.573 (inactive) | 0.132 (inactive) | 0.318 | -0.263 (inactive) | -0.192 | -0.403 | -0.218 | -0.278 |
| COc1ccc(C#Cc2ccc3c(c2)[C@]2(C(=O)N3)[C@H](c3ccc(OCCO)cc3)N3[C@H](c4ccccc4)[C@H](c4ccccc4)OC(=O)[C@H]3[C@@H]2C(=O)O)cc1 | -0.302 | 0.478 | 0.0296 | 1.12 | 1.34 | 0.343 | 1.25 | 0.373 (inactive) | 0.29 | -0.0454 | 1.54 | 2.83 (inactive) | 0.685 (inactive) | 1.4 (inactive) | 3.21 | 2.57 (inactive) | -0.232 | 1.29 | 1.04 | 0.0649 |
| C[C@@H](OCc1ccccc1)C1NC(=O)[C@@]23C(=O)N[C@@H](Cc4ccccc4)C2[C@H](C)[C@@]2(C)O[C@H]2C3/C=C/C/C=C\CNC(=O)[C@H](Cc2ccccc2)NC1=O (stereo not given in full) | -0.497 | -0.0147 | -0.199 | 0.709 | -0.284 | -0.239 | 0.438 | 3.33 (inactive) | -0.128 | 0.103 | 0.448 | -0.712 (inactive) | -0.985 (inactive) | -0.0389 (inactive) | 0.956 | 1.29 (inactive) | -0.23 | 0.762 | 0.655 | -0.0257 |
| CCN(CC)c1ccc(N2CC=CC34O[C@@H]5C=CCOC(=O)[C@@H]5[C@H]3C(=O)N(CCCO)[C@@H]4C2=O)cc1 (stereo not given in full) | 0.515 | 0.15 | -0.062 | -0.679 | -1.04 | 0.986 | 0.391 | 0.275 (inactive) | -0.504 | 0.0881 | 0.586 | -0.6 (inactive) | -0.197 (inactive) | -0.298 (inactive) | 1.57 | 1.6 (inactive) | -0.139 | -0.927 | -0.453 | -0.188 |
| [N-]=[N+]=NCc1ccccc1[C@H]1OC(c2ccc(OCCCO)cc2)=N[C@@]1(Cc1ccccc1)C(=O)N1CCOCC1 | -0.212 | 0.768 | 0.0232 | 1.15 | 1.71 | 1.39 | 1.21 | -0.868 (inactive) | 1.8 | -0.166 | 1.46 | -2.07 (inactive) | -0.21 (inactive) | -0.0315 (inactive) | 3.51 | -0.522 (inactive) | 0.254 | 0.316 | 1.08 | 0.266 |
| NCCCC[C@@H]1NC(=O)[C@H]2C[C@@H](C(=O)NCc3ccc(F)cc3)[C@@H](c3cccc(OCCO)c3)N2C1=O | -0.261 | 0.357 | -0.0262 | 0.527 | 0.772 | 1.09 | 1.33 | -0.0673 (inactive) | 0.182 | -0.0994 | 1.56 | 1.74 (inactive) | -0.0785 (inactive) | 0.482 (inactive) | 2.69 | -0.765 (inactive) | -0.0258 | 1.81 | 1.05 | 0.0176 |
| C=CCN1C(=O)[C@]2(O[C@H](CCn3cc([C@H](O)c4ccccc4)nn3)[C@@H]([Si](C)(C)c3ccc(OC)cc3)[C@@H]2C)c2cc(N3C(=O)c4cccc5cccc3c45)ccc21 | -0.144 | -0.111 | -0.085 | 0.73 | -0.0893 | 1.07 | 0.76 | -1.84 (inactive) | -0.516 | -0.256 | 0.755 | -0.055 (inactive) | 1.06 (inactive) | 1.21 (inactive) | 0.6 | 0.374 (inactive) | -0.217 | 0.624 | 0.232 | -0.28 |
| COC(=O)C1=CC(CCCO)=CC(C2CC2)N(Cc2cccc(OC(F)(F)F)c2)C=C1C(=O)OC (stereo not given) | -0.207 | -0.166 | -0.0265 | 0.216 | 0.515 | 1.14 | 1.25 | 0.503 (inactive) | 0.497 | -0.0645 | 1.13 | -2.46 (inactive) | -1.06 (inactive) | -2.24 (inactive) | 2.82 | -2.57 (inactive) | 0.0386 | -0.273 | 0.749 | -0.0353 |
